The whole screen tested about 62,000 compounds, of which about 80 (0.1%) were called active. No rule for the calls is given here. A selection follows. Potency and affinity values are given separately.

The assay deals with Ephrin type-A receptor 4 (Mus musculus) (UniProt Q03137). The assay is described as follows: EphA4 ligand-binding antagonists – biochemical, colorimetric, mouse EphA4, primary screen (AID 689). To be noted: EphA4-AP binding to KYL peptide, pNPP A405, at 10 µM, stronger effect = higher value.
Sequence of Ephrin type-A receptor 4 (Mus musculus) (Q03137 whole entry, looked up): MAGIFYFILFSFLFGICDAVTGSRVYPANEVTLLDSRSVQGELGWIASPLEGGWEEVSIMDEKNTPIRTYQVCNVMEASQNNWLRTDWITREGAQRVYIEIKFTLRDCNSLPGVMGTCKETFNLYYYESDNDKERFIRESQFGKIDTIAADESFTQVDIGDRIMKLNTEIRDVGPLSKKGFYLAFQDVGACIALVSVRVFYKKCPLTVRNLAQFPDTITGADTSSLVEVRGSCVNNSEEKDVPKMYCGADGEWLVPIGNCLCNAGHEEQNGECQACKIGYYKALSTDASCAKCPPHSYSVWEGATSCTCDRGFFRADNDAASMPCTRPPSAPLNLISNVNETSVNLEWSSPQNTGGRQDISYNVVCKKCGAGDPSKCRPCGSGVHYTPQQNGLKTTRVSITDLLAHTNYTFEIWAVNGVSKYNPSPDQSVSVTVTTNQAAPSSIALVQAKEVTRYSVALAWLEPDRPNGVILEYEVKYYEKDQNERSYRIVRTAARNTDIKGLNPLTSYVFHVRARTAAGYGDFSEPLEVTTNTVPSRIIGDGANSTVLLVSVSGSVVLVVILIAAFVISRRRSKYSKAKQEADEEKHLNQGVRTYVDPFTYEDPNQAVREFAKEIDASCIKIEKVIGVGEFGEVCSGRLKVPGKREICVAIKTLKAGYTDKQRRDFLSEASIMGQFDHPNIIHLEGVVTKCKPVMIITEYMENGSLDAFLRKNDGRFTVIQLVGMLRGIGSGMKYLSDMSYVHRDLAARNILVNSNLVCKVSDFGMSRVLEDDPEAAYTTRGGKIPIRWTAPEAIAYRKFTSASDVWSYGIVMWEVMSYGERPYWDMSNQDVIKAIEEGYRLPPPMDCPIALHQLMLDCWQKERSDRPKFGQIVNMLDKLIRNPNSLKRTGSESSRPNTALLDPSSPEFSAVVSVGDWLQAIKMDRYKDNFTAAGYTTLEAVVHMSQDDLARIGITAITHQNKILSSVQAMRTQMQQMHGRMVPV
`CCOc1ccc2oc(C)c(C(=O)OC(C)C)c2c1`: the inhibition – broadly, the drop in the measured response relative to a control, in per cent – was -14.8% [this sample at 5 µg/mL] (inactive).

With `O=S(=O)(c1ccc(Cl)cc1)N1CCN(c2ccccn2)CC1`, the inhibition is 11% [this sample at 5 µg/mL] (inactive).

On to `Cc1cc([N+](=O)[O-])nn1CC(=O)NNC(=S)Nc1ccc(Cl)cc1`, for which the inhibition was -10.8% (inactive).

With `COc1ccc(N2Cc3cccc(C(=O)N4CCOCC4)c3C2=O)cc1`, the inhibition was 7.2% (inactive).

As for `COc1ccc(N2Cc3cccc(C(=O)N4CCN(C(=O)c5ccco5)CC4)c3C2=O)cc1`, the inhibition is 11.2% (inactive).

As to `Cn1c(SCC(=O)N2CCOCC2)nc2cccnc21`, the inhibition is 2.2% (inactive).

Regarding `O=C(OCc1ccccc1)Sc1nnc(-c2ccc(Br)cc2)o1`, the inhibition is -5.7% [this sample at 5 µg/mL] (inactive).

Take `CCOC(=O)CSc1nnc(-c2ccc(Br)cc2)o1`: the inhibition is 5.7% [this sample at 5 µg/mL] (inactive).

For the compound `Cc1cc2c(ccc3[nH]onc32)n1`, the inhibition was 16.7% (inactive).

Take `CN(C)/C(CN1CCOCC1)=C1\N=C(c2ccccc2)OC1=O`: the inhibition was -14% (inactive).

For the compound `CC1=NN(c2ccccc2)C(=O)/C1=C/c1cc2cc(C)ccc2nc1N1CCCCC1`, the inhibition is 5.3% (inactive).

For `O=C1OC(c2ccccc2)=N/C1=C\N1CCCCC1`, the inhibition is -17.4% (inactive).

For `Cc1ccc(C2=N/C(=C\N3CCCCC3)C(=O)O2)cc1`, the inhibition is -3.3% (inactive).

Turning to `CCn1c(SCC(=O)OC(C)C)nnc1-c1cccc(Cl)c1`, the inhibition is -13.7% (inactive).

In the case of `C=CCNC(=O)c1ccc(N2C(=O)c3ccccc3C2=O)cc1`, the inhibition was -9.3% [this sample at 5 µg/mL] (inactive).

On to `CCOC(=O)N1CCN(C(=O)CSCc2nc(-c3ccccc3C)oc2C)CC1`, for which the inhibition is 7.2% (inactive).

Consider `CCOc1ccc(N(CC(=O)Nc2ccc3c(c2)OCCO3)S(=O)(=O)c2c(C)noc2C)cc1`, for which the inhibition is -0.5% (inactive).

`O=C(C/C=N\OCc1c(Cl)cccc1Cl)Oc1ccc(Cl)cc1Cl`: the inhibition was -11.4% (inactive).

For `Nc1ccc2c(c1)C(=O)C(=O)c1ccccc1-2`, the inhibition was -16.9% (inactive).

For `Nc1ccc(NC(=O)c2ccccc2)c2c1C(=O)c1ccccc1C2=O`, the inhibition was -5.6% (inactive).

For the compound `CC1CN(CC(=O)N2CCc3[nH]c4ccccc4c3C2)CC(C)O1` (stereo not given), the inhibition is -14.2% (inactive).

With `CC(N=c1ccccn1C(=O)Nc1ccc(Cl)cc1)c1ccco1` (stereo not given), the inhibition is 6.6% (inactive).

Take `Oc1oc(-c2ccccc2)nc1C=Nc1ccccc1`: the inhibition is 1% (inactive).

Consider `CN(C)c1ccc(N=Cc2nc(-c3ccccc3)oc2O)cc1`, for which the inhibition was -7.6% (inactive).

In the case of `COc1ccc(C2C(C(=O)OCC(=O)N3CCCCC3)CCC(=O)N2c2ccc(OC)cc2)cc1` (stereo not given), the inhibition is -9.6% (inactive).
